Inconclusive results are not listed. A number with no mark means an inactive call. Calls follow the shape of the dose curve; as a rule, active = well fitted curve in the direction sought with a large enough effect; inconclusive = small, poorly fitted or top-dose-only effect, or another doubt; inactive = no such curve, though single readings can be large or run the other way.

Data on 21 compounds can be found in PubChem BioAssay (NCATS).
% is scaled to controls: 0 for no effect and ±100 for the full control effect.

Sequence of Ferritin light chain (Equus caballus) (P02791 2-175 limits assumed): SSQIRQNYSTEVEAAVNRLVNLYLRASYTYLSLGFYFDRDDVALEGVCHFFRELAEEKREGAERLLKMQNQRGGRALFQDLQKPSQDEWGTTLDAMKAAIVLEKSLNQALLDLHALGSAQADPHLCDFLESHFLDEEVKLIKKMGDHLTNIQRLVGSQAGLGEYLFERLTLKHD

This test addresses Ferritin light chain (Equus caballus) (UniProt P02791). The test can be described thus: qHTS Validation Assay for Identification of Novel General Anesthetics (AID 2323). To be noted: horse apoferritin, anesthetic-site fluorescent probe displacement; series mostly up to 76.9 µM; activity change, negative = inhibition: at the top concentration. An excerpt: Source: NIH Chemical Genomics Center [NCGC]
Assay Submitter: Roderic Eckenhoff, University of Pennsylvania
Screening Center PI: Christopher P. Austin, NIH
Probe Development: NIH Chemical Genomics Center [NCGC]
Anesthetic development has remained a largely empirical process. There are growing concerns about the cognitive effects of known general anesthetics and acceleration of the onset of neurodegenerative disease. The compounds' toxicity and multiple specific binding targets in the mammalian brain [4] has made them less attractive as drug leads. In this assay, a GABAergic mimetic model system, apoferritin and a profluorescent 1-aminoanthracene ligand (1-AMA), was used to construct a competitive binding assay for identification of novel general anesthetics. The assay was validated for 1-AMA using other known anesthetics, such as isoflurane (CID:3763) and propofol (CID: 4943), [6].
[1] S.L. Bianchi, T. Tran, C. Liu, S. Lin, Y. Li, J.M. Keller, R.G. Eckenhoff, and M.F. Eckenhoff, Brain and behavior changes in 12-month-old Tg2576 and nontransgenic mice exposed to anesthetics. Neurobiol Aging 29 (2008) 1002-10.
[2] Z. Xie, Y. Dong, U. Maeda, R.D. Moir, W. Xia, D.J. Culley, G. Crosby, and R.E. Tanzi, The inhalation anesthetic isoflurane induces a vicious cycle of apoptosis and amyloid beta-protein accumulation. J Neurosci 27 (2007) 1247-54.
[3] P. Honegger, and J.M. Matthieu, Selective toxicity of the general anesthetic propofol for GABAergic neurons in rat brain cell cultures. J Neurosci Res 45 (1996) 631-6.
[4] M.F. Eckenhoff, K. Chan, and R.G. Eckenhoff, Multiple specific binding targets for inhaled anesthetics in the mammalian brain. J Pharmacol Exp Ther 300 (2002) 172-9.
[5] C.A. Butts, J. Xi, G. Brannigan, A.A. Saad, S.P. Venkatachalan, R.A. Pearce, M.L. Klein, R.G. Eckenhoff, and I.J. Dmochowski, Identification of a fluorescent general anesthetic, 1-aminoanthracene. Proc Natl Acad Sci U S A 106 (2009) 6501-6.
[6] W.A. Lea, J. Xi, A. Jadhav, L. Lu, C.P. Austin, A. Simeonov, and R.G. Eckenhoff, A high-throughput approach for identification of novel general anesthetics. PLoS One 4 (2009) e7150.
Three uL of reagents (free 1-AMA (50% saturated solution of 1-aminoanthracene
in PBS) in columns 3, 4 as negative control and 1-AMA/apoferritin mixture (10 uM horse-spleen apoferritin in 50% saturated 1-aminoanthracene in PBS) in columns 1, 2, 5-48) was dispensed into 1536-well Greiner black assay plates. Compounds (23 nL) were transferred via Kalypsys pintool equipped with 1,536-pin array (10 nL slotted pins, V&P Scientific, San Diego, CA). Titration of the positive control, propofol, were delivered via pin transfer from separate control plates to the 2nd column of each assay plate. The starting concentration of the control, dissolved in DMSO, was at 160 mM, followed by two-fold dilution points in duplicate, for a total of 16 concentrations. The plates were incubated for 10 min at room temperature, and then read on an EnVision HTS multilabel reader (Perkin-Elmer, Waltham, MA) (end point read, 3 min/plate) using Fura2 BFP excitation filter (380 nm, bandwidth 10 nm) and fluorescein emission filter (535 nm, bandwidth 25 nm) set. A LANCE/DELFIA dichroic mirror with a cutoff wavelength at 400 nm was used to maximize signal accuracy and strength. Vehicle-only plates, with DMSO being pin-transferred to the entire column 5-48 compound area, were inserted uniformly at the beginning and the end of each library in order to monitor for and record any shifts in the background. Activity was computed as the normalized fluorescence response relative to free 1-AMA and 1-AMA/apoferritin complex values. Concentration-effect relationships were derived by using curve fitting algorithms developed in-house (http://ncgc.nih.gov/pub/openhts/). A four parameter Hill equation was fitted to the concentration-response data by minimizing the residual error between the modeled and observed responses.
On the technique in general: Quantitative high-throughput screening tests each substance at several concentrations.
For `O=C(O)c1cc2cc(Cc3cccnc3)ccc2o1`, the “activity change, negative = inhibition” value was -0.909%.
For `CN=C(NC#N)Nc1ccc(C2=NNC(=O)CC2C)cc1` (stereo unspecified) the value was -5.35%.
On to `CC(CCc1ccccc1)NCC(O)c1ccc(O)c(C(N)=O)c1` (stereo unspecified), for which the “activity change, negative = inhibition” value was 72%.
For `COc1cc(NS(C)(=O)=O)ccc1Nc1c2ccccc2nc2ccccc12`, the “activity change, negative = inhibition” value was 1.85%.
The figure for `Nc1cc(Cl)c(NC2=NCCN2)c(Cl)c1` is -0.627%; for `COC(=O)[C@H]1[C@H]2C[C@H]3c4[nH]c5ccccc5c4CCN3C[C@H]2CC[C@@H]1O` it is -8.7%.
For `CNCCC(Oc1ccccc1C)c1ccccc1` (stereo unspecified) the value was -6.09%; for `O=C1CCC(c2ccc(-n3ccnc3)cc2)=NN1`, -3.77%; for `C[C@@H]1C(=O)NC2=Nc3cccc(Cl)c3CN21`, -9.88%.
Consider `C[N+]1(CCCCC[N+]2(C)CCCC2)CCCC1`, for which the “activity change, negative = inhibition” value is -2.19%.
On to `C1CCc2nnnn2CC1`, for which the “activity change, negative = inhibition” value is -7.31%.
For `N[C@H](CO)C(=O)O`, the “activity change, negative = inhibition” value is -1.54%.
The figure for `CN1C2CCC1CC(OC(=O)c1c[nH]c3ccccc13)C2` (stereo unspecified) is -12.5%; for `COc1cc(-c2ccc(=O)[nH]n2)ccc1OC(F)F` it is -8.54%.
The figure for `N[C@@H](Cc1cnc[nH]1)C(=O)O` is -4.46%; for `C[C@]12CC[C@@H]3c4ccc(O)cc4CC[C@H]3[C@@H]1CC[C@@H]2O` it is -4.68%.
For `Oc1ccc(O)cc1` the value was -3.95%; for `CC1(C)CCC(NC(=O)[C@@H](N)CCC(=O)O)CC1`, -2.05%; for `CCC(NC(C)C)C(O)c1ccc(O)c(O)c1` (stereo unspecified), 0.255%.
As for `CCCn1c(=O)[nH]c(=O)c2[nH]cnc21`, the “activity change, negative = inhibition” value is -6.01%.
Consider `CC(C)NC[C@@H](O)COc1cccc2ccccc12`, for which the “activity change, negative = inhibition” value is 5.38%.
